Source: PubChem
An excerpt weighted towards active compounds, which were near 10% of everything screened.
PLK1 PBD inh – blocks phosphopeptide binding to human PLK1 polo-box domain | Plk1 PBD binding of FITC phosphopeptide, fluorescence polarization | 360,000 compounds, 2.8% hits | AID 720504 | Potency, µM, actives largely listed as inhibitors | P53350; further: series mostly up to about 57 µM; nearly all actives have a fitted effect of over 65% in size
VDR inh – blocks the human vitamin D receptor; P11473; VDR-SRC2-3 peptide fluorescence polarization, 2 h; Potency, µM, usual class: inhibitors; 400,000 compounds, 0.93% hits
Target sequence (P11473 whole entry, looked up): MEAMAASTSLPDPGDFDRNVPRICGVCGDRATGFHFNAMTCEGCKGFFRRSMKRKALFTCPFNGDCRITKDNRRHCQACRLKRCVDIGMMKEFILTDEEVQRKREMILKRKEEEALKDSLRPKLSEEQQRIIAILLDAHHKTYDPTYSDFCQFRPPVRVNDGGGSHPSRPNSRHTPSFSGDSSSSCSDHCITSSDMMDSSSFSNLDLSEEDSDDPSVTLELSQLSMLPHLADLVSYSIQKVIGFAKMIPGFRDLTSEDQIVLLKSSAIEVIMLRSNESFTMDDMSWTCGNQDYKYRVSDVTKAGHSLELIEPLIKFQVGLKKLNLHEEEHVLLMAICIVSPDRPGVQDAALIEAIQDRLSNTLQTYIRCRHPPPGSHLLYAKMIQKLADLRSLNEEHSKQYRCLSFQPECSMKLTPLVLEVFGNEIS
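The screen uses fluorescence polarization to detect compounds that interfere with recruitment of the SRC2-3 coactivator peptide to VDR; plates are read after 2 h at room temperature.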
CCT chaperon mod – changes cytosolic chaperonin activity; purified chaperonin ATPase assay, HTRF ADP detection, 30 min; activity change, % (test concentration not listed), hits read low; 360,000 compounds, 0.3% hits; in the data active means activity change below about -30%
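TRiC at 40 or 20 nM final (batch-dependent) in 30 mM Tris pH 7.4, 100 mM KCl, 5 mM MgCl2, 1 mM DTT, with compound at single 76 uM and 10 uM ATP, 30 min at 37 deg C. ADP detected by HTRF Transcreener, 665/615 ratio.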
MmCpn inh – inhibitors of Methanococcus maripaludis chaperonin TRiC (MmCpn) | 330,000 compounds, 0.031% hits | purified Mm-Cpn ATPase, ADP Transcreener TR-FRET | Potency, µM (doses to about 76.9 µM), hits mostly inhibitors | AID 504842; further: nearly all actives have a fitted effect of over 80% in size
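TR-FRET (320 nm excitation; 590 and 665 nm emission) reports ADP made from 10 uM ATP by 25 nM enzyme; compounds were preincubated 10 min, reaction run 30 min, both at 37°C.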
Sfp inh – blocks B. subtilis Sfp PPTase activity; Q9F4F7; Biochemical Sfp PPTase activity, qHTS; Potency, µM, hits mostly inhibitors; 310,000 compounds, 3.5% hits;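 further: the enzyme is Sfp with the accession as filed and its product quenches rhodamine fluorescence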
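Sfp 15 nM + cpd, 15 min RT; start w/ rhodamine-CoA 5 uM, BHQ-2-YbbR 12.5 uM (final); 50 mM Hepes pH 7.6, 10 mM MgCl2, 0.01% NP-40, 0.01% BSA; read 525/598 nm at 0 and 30 min.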
G9a inh – inhibitors of human histone lysine methyltransferase G9a; Q96KQ7; G9a H3K9 monomethylation, AlphaScreen, 2 h; Potency, µM (series often up to 102 µM), most hits filed as inhibitors; 350,000 compounds, 8.8% hits; AID 504332; further: nearly all actives have a fitted effect of over 75% in size
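Step 1: enzyme (final 20 nM) with compound, 15 min RT. Step 2: substrate peptide 500 nM and SAM 20 uM, 2 h RT. Step 3: anti-H3K9me1 antibody and AlphaScreen beads, 10 min, then plate read.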
TbPYK inh – confirmation of Trypanosoma brucei pyruvate kinase inhibitors; shares compounds with PLK1 PBD inh; Potency, µM (titrated, usually from 76.9 µM), most hits filed as inhibitors; recombinant TbPYK, Kinase-Glo ATP luminescence; 890 compounds, 67% hits; further: nearly all actives have a fitted effect of over 70% in size
TbPYK orthogonal – TbPYK inhibition, orthogonal confirmation; shares compounds with PLK1 PBD inh; recombinant TbPYK, ADP-Glo luminescence, 60 min; Potency, µM (top dose mostly 76.9 µM), usual class: inhibitors; 890 compounds, 62% hits; further: nearly all actives have a fitted effect of over 75% in size
Hits are given with their value; [ ] = dose if it differs, or a comment. Unless noted, the call rests on the fitted dose curve; in most records, active means well fitted curve in the direction sought with a large enough effect; inconclusive means small, poorly fitted or top-dose-only effect, or another doubt; inactive means no such curve, though single readings can be large; an effect the other way counts as inactive or inconclusive.

How did Cc1c(NC(=S)NC(=O)c2cccc(Br)c2)c(=O)n(-c2ccccc2)n1C do in these assays?
PLK1 PBD inh: inactive; VDR inh: inactive; CCT chaperon mod: inactive; MmCpn inh: inactive; Sfp inh: inactive

How did CCOC(=O)c1ccc(/[N+]([O-])=C/c2ccccc2)cc1 do in these assays?
PLK1 PBD inh: 21µM; VDR inh: inconclusive; CCT chaperon mod: inactive; MmCpn inh: inactive; G9a inh: inactive[0.501 µM]; TbPYK inh: inactive; TbPYK orthogonal: inactive

Results for CN(CCOCCOc1ccc(F)cc1)Cc1ccccc1 ?
PLK1 PBD inh: inactive; VDR inh: inactive; CCT chaperon mod: inactive; MmCpn inh: inactive; Sfp inh: inconclusive; G9a inh: inconclusive

How did O=C(Nc1cccc(C(=O)N2CCN(c3ccc(Cl)cc3)CC2)c1)c1nsc2ccccc12 do in these assays?
VDR inh: inactive; G9a inh: inactive

Results for Cc1nc(N2CCCC2)c2c(C(=O)N3CCN(c4cc(Cl)ccc4C)CC3)c(C)oc2n1 ?
VDR inh: inactive; G9a inh: inconclusive

How did COC(=O)CSc1nnc(CNS(=O)(=O)c2ccc(C)cc2)n1C do in these assays?
PLK1 PBD inh: inactive; VDR inh: inactive; CCT chaperon mod: inactive; MmCpn inh: inactive; Sfp inh: inactive; G9a inh: inactive

Results for O=C(NCCCNC(=O)c1cccs1)c1cccs1 ?
PLK1 PBD inh: 2.7µM; VDR inh: inconclusive; CCT chaperon mod: inactive; MmCpn inh: inactive; Sfp inh: inactive; G9a inh: inconclusive; TbPYK inh: inactive; TbPYK orthogonal: inactive

What do the screens show for `Cc1ccc(C(=O)O/N=C/c2ccc3c(c2)OCO3)cc1`?
PLK1 PBD inh: inactive; VDR inh: inactive; CCT chaperon mod: inactive; MmCpn inh: inactive; Sfp inh: inactive; G9a inh: inactive

Results for O=C(Nc1ccccc1)N(Cc1cccc(Cl)c1)c1ccccn1 ?
VDR inh: inactive; G9a inh: inactive

Results for C=CCN(c1ccc(C(=O)N2CCN(c3ccc(F)cc3)CC2)cc1)S(C)(=O)=O ?
PLK1 PBD inh: inactive; VDR inh: inactive; CCT chaperon mod: inactive; MmCpn inh: inactive; Sfp inh: inactive; G9a inh: inactive

How did COc1ccc(/C=C/N(CCc2ccc(OC)c(OC)c2)C(C)=O)cc1 do in these assays?
Sfp inh: inactive

What do the screens show for `CSc1ccc(/C=N/NC(=O)CNc2ccc3ccccc3c2)cc1`?
PLK1 PBD inh: inactive; VDR inh: inactive; CCT chaperon mod: inactive; MmCpn inh: inactive; Sfp inh: inactive; G9a inh: inconclusive

What do the screens show for `Cn1ncc(Br)c1C(=O)NC(=S)N1CCN(c2ccccn2)CC1`?
PLK1 PBD inh: inactive; VDR inh: inactive; CCT chaperon mod: inactive; MmCpn inh: inactive; Sfp inh: inactive; G9a inh: inconclusive; TbPYK inh: 28µM; TbPYK orthogonal: 32µM

Results for Cc1nonc1C(=O)N/N=C/c1ccc(O)c(O)c1 ?
PLK1 PBD inh: inactive; VDR inh: inactive; CCT chaperon mod: inactive; MmCpn inh: inactive; Sfp inh: inactive; G9a inh: 44.7µM; TbPYK inh: inconclusive; TbPYK orthogonal: inactive

How did CCOc1ccc(OC(=O)c2sc3ncn(Cc4cccc(F)c4)c(=O)c3c2C)cc1 do in these assays?
VDR inh: inactive; G9a inh: inactive

What do the screens show for `Cc1ccc(S(=O)(=O)C=CS(=O)(=O)c2ccc(C)cc2)cc1`?
PLK1 PBD inh: 2.67µM; CCT chaperon mod: inactive; TbPYK inh: inactive; TbPYK orthogonal: inconclusive

What do the screens show for `Cc1onc(-c2ccccc2Cl)c1C(=O)N1CCCc2ccccc21`?
PLK1 PBD inh: inactive; VDR inh: inactive; CCT chaperon mod: inactive; MmCpn inh: inactive; Sfp inh: inactive; G9a inh: inactive; TbPYK inh: 7.9µM; TbPYK orthogonal: 8.9µM

How did CCn1c(CNC(=O)c2ccc(OC)cc2)nnc1SCC(=O)Nc1cc(C)ccc1C do in these assays?
VDR inh: inactive; G9a inh: inactive
